From PubChem BioAssay (NCI)
This is part of a sample that, as a whole, favours compounds with a hit. Of some 83,000 tested, about 20% had one in any assay.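 The endpoint reported here, percent growth, reads 100 for growth as untreated, 0 for no net growth and -100 for all cells dead.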 Activity calls are given as the source filed them. The calls were made as follows: active = growth percent below 10; inactive = the rest.

Tests used:
Experiment in all cases: NCI-60 one-dose screen, 48 h (100 = growth as untreated, 0 = no growth, -100 = all killed)
Conditions in all cases: 10 µM unless noted
[1] = system: NCI-H23 lung
[2] = system: NCI-H226 lung
[3] = system: NCI-H322M lung
[4] = system: HOP-62 NSCLC
[5] = system: NCI-H460 lung
[6] = system: HOP-92 NSCLC
[7] = system: NCI-H522 lung
[8] = system: A549/ATCC NSCLC
[9] = system: 786-0 renal
[10] = system: COLO 205 colon
[11] = system: DU-145 prostate
[12] = system: K-562 leukemia
[13] = system: MALME-3M melanoma
[14] = system: MDA-MB-231 breast
[15] = system: RXF 393 renal
[16] = system: SF-268 CNS
[17] = system: SF-295 CNS
[18] = system: SF-539 CNS
[19] = system: UACC-257 melanoma
[20] = system: M14 melanoma

Measured: growth

CCOC(=O)n1cc(C2=C(c3ccc(OC)c(OC)c3)COC2=O)c2ccccc21
active: [5] 8.64% | [6] 5.33% | [7] -23.6% | [10] -60.7% | [11] -7.55% | [12] 9.56% | [15] -4.89% | [18] -15%
inactive: [1] 39.3% | [2] 55.5% | [3] 52% | [4] 26.1% | [8] 17.8% | [9] 23.5% | [13] 45% | [14] 13.5% | [16] 28.2% | [17] 16.2% | [19] 91.2% | [20] 54.6%

CN(C)C(=S)Sc1ccc([N+](=O)[O-])cc1[N+](=O)[O-]
inactive: [1] 44.4% | [2] 49.6% | [3] 101% | [4] 71.1% | [8] 43.6% | [9] 63.8% | [11] 64.7% | [14] 44.3% | [16] 52.8% | [17] 90.3% | [18] 52.1% | [19] 41.4%
active: [5] -41.6% | [6] 0.304% | [7] -92.1% | [10] -22.7% | [12] 8.13% | [13] -4.06% | [15] -61.1% | [20] 8.95%

CCCCN(CC)CC(CC)Nc1cc(OC)cc2cccnc12 (stereo not given)
inactive: [1] 113% | [2] 107% | [3] 110% | [4] 110% | [5] 110% | [6] 89.4% | [7] 118% | [8] 96.3% | [9] 107% | [10] 119% | [11] 110% | [12] 114% | [13] 110% | [14] 115% | [15] 122% | [16] 104% | [17] 109% | [18] 102% | [19] 92.9% | [20] 109%

CC[C@]12C=CCN3CC[C@@]4(c5ccc(OC)cc5N(C)[C@H]4[C@@](O)(C(=O)OC)[C@@H]1OC(=O)CCC(=O)N[C@H](Cc1c[nH]c4ccccc14)C(=O)OC)[C@@H]32
active: [1] -28% [100 µM] | [2] -37.2% [100 µM] | [3] -53.9% [100 µM] | [4] -7.11% [100 µM] | [5] -65.7% [100 µM] | [6] -56.7% [100 µM] | [7] -16.2% [100 µM] | [8] -30.9% [100 µM] | [9] -47.1% [100 µM] | [10] 0.36% [100 µM] | [11] -49.9% [100 µM] | [12] 5.85% [100 µM] | [13] -68.8% [100 µM] | [14] -71% [100 µM] | [15] -60.6% [100 µM] | [16] -43% [100 µM] | [17] -38.4% [100 µM] | [18] -57.1% [100 µM] | [19] -29.2% [100 µM] | [20] -32.8% [100 µM]

N=C(N)c1ccc(-c2ccc(-c3ccc(-c4cccs4)s3)s2)cc1F
inactive: [1] 93.2% | [2] 95.7% | [3] 26% | [4] 100% | [5] 13% | [6] 94.8% | [7] 100% | [8] 15.1% | [9] 99.5% | [10] 101% | [11] 107% | [12] 15.9% | [13] 102% | [14] 91.2% | [15] 90.3% | [16] 98.8% | [17] 97.5% | [18] 94.7% | [19] 102% | [20] 99.4%

Cn1cc(-c2nnc(-c3cn(C)c4ncccc34)o2)c2ccccc21
active: [6] 7.94%
inactive: [1] 51.3% | [2] 64.9% | [3] 75.8% | [4] 32.6% | [5] 23.7% | [7] 21.3% | [8] 36% | [9] 59.7% | [10] 25.7% | [11] 60% | [12] 10.3% | [13] 19.3% | [14] 38.5% | [15] 10% | [16] 51.1% | [17] 13.1% | [18] 27.7% | [19] 73.6% | [20] 35.5%

Cc1cc(C)c(-c2cc(O)c(-c3c(C)cc(C)cc3C)cc2O)c(C)c1
active: [7] -12.7% | [10] -12.8% | [12] 8.34% | [18] -25.8%
inactive: [1] 34.9% | [2] 64.4% | [3] 68.6% | [4] 47.2% | [5] 16.9% | [6] 94.3% | [8] 47.6% | [9] 30.4% | [11] 20.3% | [13] 54.9% | [14] 51.5% | [15] 18% | [16] 55.3% | [17] 30.2% | [19] 73.8% | [20] 20.7%
